These results are taken from PubChem BioAssay (Tox21).

The target in experiment [1] is Acetylcholinesterase (Homo sapiens) (UniProt P22303). The experiment in a line: Acetylcholinesterase (AChE) small molecule antagonists: colormetric cell-based qHTS assay (AID 1347395; calls by dose curve; note: nearly all actives have a fitted effect of over 30% in size). The method in brief:
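After overnight attachment at 37 C, SH-SY5Y cells get 30 min compound exposure; detection cocktail (acetylthiocholine, DTNB) then incubates 90 min at 37 C, and absorbance reflects AChE-generated thiocholine.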
Background: Quantitative high-throughput screening tests each substance at several concentrations.

Experiment [2] shares this target. As to the kind of experiment: Acetylcholinesterase (AChE) small molecule antagonists: enzyme-based qHTS assay (AID 1347397; calls by dose curve; note: nearly all actives have a fitted effect of over 55% in size). Conditions: Potency: AChE enzyme activity inhibition. The method in brief: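 Recombinant human AChE, dispensed at 50 mU/mL, was preincubated with Tox21 10K compounds or DMSO vehicle for 30 min at room temperature. DTNB plus acetylthiocholine was then added, and thiocholine was measured colorimetrically after a further 10 min.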

Experiment [3] shares this target. As to the kind of experiment: Acetylcholinesterase (AChE) small molecule antagonists: fluorescence cell-based qHTS assay (AID 1347398; calls by dose curve; note: nearly all actives have a fitted effect of over 50% in size). Conditions: Potency: AChE activity. The method in brief: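 Human SH-SY5Y cells were plated overnight at 37 C, exposed to compound for 30 min at 37 C, 5% CO2, then given acetylthiocholine plus Thiolite Green for 40 min at room temperature; thiocholine fluorescence (Ex/Em 490/520 nm) reports endogenous AChE activity.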

The target is the same in experiment [4]. The experiment in a line: Acetylcholinesterase (AChE) small molecule antagonists: enzyme-based qHTS assay with human liver microsomes (AID 1347399; calls by dose curve; note: nearly all actives have a fitted effect of over 60% in size). Particulars: Potency: qHTS inhibition. Summed up:
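Recombinant human AChE (50 mU/mL in the enzyme mix) and human liver microsomes (0.25 mg/mL final) were preincubated with compound and NADPH (0.25 mg/mL final) for 30 min at 37 C. Acetylthiocholine/DTNB was then added; thiocholine was read colorimetrically after 10 min at room temperature.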

Experiment [5] deals with Cytochrome P450 2D6 (Homo sapiens) (UniProt P10635). The experiment in a line: Cytochrome P450 Family 2 Subfamily D Member 6 (CYP2D6) small molecule antagonists: luciferase reporter qHTS assay (AID 1671196). Note: nearly all actives have a fitted effect of over 50% in size. The method in brief: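 P450-Glo format: CYP2D6 converts a proluciferin substrate to luciferin in an NADPH-driven reaction lasting 1 h at room temperature. Light output, proportional to CYP2D6 activity, reflects interference by test chemicals.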
For orientation: A reporter such as luciferase makes a cellular process visible.

The target in experiment [6] is Cytochrome P450 2C19 (Homo sapiens) (UniProt P33261). The experiment in a line: Cytochrome P450 Family 2 Subfamily C Member 19 (CYP2C19) small molecule antagonists: luciferase reporter qHTS assay (AID 1671197). Note: nearly all actives have a fitted effect of over 65% in size. The method in brief:
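P450-Glo CYP2C19 system: enzyme-substrate mix with compound 10 min at room temperature, then NADPH regeneration solution, 1 h at 37C. Proluciferin-to-luciferin conversion detected by luminescence after 20 min with detection reagent; ketoconazole as positive control.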

Experiment [7] concerns the target Cytochrome P450 2C9 (Homo sapiens) (UniProt P11712). The experiment in a line: Cytochrome P450 Family 2 Subfamily C Member 9 (CYP2C9) small molecule antagonists: luciferase reporter qHTS assay (AID 1671198). Note: nearly all actives have a fitted effect of over 50% in size. The method in brief: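 CYP2C9 activity was measured with a P450-Glo proluciferin substrate. Enzyme–substrate mix was held with compound for 10 min at room temperature, then NADPH regeneration solution was added for 1 h at 37C. Luciferin product was read as luminescence.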

The target in experiment [8] is Cytochrome P450 1A2 (Homo sapiens) (UniProt P05177). The experiment in a line: Cytochrome P450 Family 1 Subfamily A Member 2 (CYP1A2) small molecule antagonists: luciferase reporter qHTS assay (AID 1671199). Note: nearly all actives have a fitted effect of over 50% in size. Summed up:
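Inhibition of CYP1A2 conversion of proluciferin to luciferin, detected by luminescence. Reaction run 1 h at room temperature with NADPH regeneration after brief compound preincubation.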

Experiment [9] addresses Voltage-gated inwardly rectifying potassium channel KCNH2 (Homo sapiens) (UniProt Q12809). The experiment in a line: Human Ether-a-go-go-Related Gene (hERG) channel small molecule antagonists: fluorescence cell-based qHTS assay (AID 1671200). Note: nearly all actives have a fitted effect of over 50% in size. Summed up:
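In this thallium-flux screen, overnight-cultured U2OS cells bearing the channel are dye-loaded in darkness for an hour, rested 10 min at room temperature, and then monitored kinetically at 480/540 nm for two minutes post-stimulus.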
(In general: Block of hERG is tested as a sign of cardiac risk.)

Experiment [10] addresses Cytochrome P450 3A4 (Homo sapiens) (UniProt P08684). The experiment in a line: Cytochrome P450 Family 3 Subfamily A Member 4 (CYP3A4) small molecule antagonists: luciferase reporter qHTS assay (AID 1671201). Note: nearly all actives have a fitted effect of over 50% in size. The method in brief:
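CYP3A4 activity was followed with a P450-Glo proluciferin substrate. Test compounds in DMSO were preincubated 10 min; NADPH regeneration then ran 1 h, and light output was read 20 min after detection reagent.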

Records with an inconclusive call do not appear. The source made the active and inactive calls. Unless noted, calls come from the whole dose curve; as a rule, active = well fitted curve in the direction sought with a large enough effect in the repeat runs; inconclusive = weak or mixed curves; inactive = no such curve, though single readings can be large; an effect the other way counts as inactive or inconclusive.
Potency is the fitted concentration of half-maximal effect.

Sequence of Cytochrome P450 2C9 (Homo sapiens) (P11712 whole entry, looked up): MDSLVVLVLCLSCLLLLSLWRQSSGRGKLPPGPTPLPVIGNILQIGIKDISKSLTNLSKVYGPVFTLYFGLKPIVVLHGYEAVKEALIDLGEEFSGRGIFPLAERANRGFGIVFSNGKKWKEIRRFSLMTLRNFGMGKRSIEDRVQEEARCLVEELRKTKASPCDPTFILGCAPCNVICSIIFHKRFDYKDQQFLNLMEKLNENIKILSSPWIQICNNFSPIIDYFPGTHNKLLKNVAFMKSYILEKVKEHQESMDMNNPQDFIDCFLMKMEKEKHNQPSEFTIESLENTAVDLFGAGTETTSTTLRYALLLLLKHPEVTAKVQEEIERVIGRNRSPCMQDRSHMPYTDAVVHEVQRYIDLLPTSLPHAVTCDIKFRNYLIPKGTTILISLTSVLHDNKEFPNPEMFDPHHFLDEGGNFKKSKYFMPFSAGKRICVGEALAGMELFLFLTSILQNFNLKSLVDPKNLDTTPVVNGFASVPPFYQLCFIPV
Sequence of Cytochrome P450 3A4 (Homo sapiens) (P08684 whole entry, looked up): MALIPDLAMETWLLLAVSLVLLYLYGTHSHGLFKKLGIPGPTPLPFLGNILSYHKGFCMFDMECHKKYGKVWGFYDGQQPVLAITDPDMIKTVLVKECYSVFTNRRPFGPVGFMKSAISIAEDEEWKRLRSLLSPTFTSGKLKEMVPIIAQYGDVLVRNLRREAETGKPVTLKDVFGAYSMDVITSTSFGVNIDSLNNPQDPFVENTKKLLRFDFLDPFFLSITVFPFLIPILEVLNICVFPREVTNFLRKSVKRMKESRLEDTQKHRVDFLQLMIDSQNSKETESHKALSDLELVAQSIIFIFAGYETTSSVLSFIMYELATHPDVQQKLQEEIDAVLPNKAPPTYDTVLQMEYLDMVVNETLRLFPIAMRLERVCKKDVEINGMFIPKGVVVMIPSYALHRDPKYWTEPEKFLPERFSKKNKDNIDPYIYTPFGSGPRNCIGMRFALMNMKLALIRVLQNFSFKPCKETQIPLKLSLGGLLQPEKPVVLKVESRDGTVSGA
Sequence of Cytochrome P450 2C19 (Homo sapiens) (P33261 whole entry, looked up): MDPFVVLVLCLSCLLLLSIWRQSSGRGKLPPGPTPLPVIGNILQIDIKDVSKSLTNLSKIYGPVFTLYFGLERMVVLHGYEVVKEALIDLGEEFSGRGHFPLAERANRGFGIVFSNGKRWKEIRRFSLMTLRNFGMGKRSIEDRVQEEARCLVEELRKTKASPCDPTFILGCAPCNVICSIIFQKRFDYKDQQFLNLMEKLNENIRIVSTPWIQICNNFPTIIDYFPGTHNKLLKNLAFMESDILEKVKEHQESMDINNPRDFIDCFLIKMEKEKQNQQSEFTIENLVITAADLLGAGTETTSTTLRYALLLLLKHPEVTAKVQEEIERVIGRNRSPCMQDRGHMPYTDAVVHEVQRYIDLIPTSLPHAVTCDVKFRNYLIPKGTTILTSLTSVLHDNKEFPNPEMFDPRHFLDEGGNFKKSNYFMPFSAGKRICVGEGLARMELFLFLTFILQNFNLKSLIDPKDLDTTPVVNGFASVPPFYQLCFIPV
Sequence of Cytochrome P450 2D6 (Homo sapiens) (P10635 whole entry, looked up): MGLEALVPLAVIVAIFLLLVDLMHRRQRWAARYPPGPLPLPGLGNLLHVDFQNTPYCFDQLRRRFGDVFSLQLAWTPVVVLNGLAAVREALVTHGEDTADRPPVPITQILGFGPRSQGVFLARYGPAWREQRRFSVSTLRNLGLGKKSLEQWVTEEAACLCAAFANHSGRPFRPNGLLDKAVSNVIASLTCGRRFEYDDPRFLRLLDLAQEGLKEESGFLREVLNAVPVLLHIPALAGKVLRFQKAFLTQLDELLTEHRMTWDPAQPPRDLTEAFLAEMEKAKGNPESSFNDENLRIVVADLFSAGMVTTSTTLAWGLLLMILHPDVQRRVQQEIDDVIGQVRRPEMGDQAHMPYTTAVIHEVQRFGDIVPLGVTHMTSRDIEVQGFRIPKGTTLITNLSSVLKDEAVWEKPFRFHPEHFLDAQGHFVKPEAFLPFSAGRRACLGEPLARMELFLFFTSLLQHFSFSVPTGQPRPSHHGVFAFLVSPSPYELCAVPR
Sequence of Cytochrome P450 1A2 (Homo sapiens) (P05177 whole entry, looked up): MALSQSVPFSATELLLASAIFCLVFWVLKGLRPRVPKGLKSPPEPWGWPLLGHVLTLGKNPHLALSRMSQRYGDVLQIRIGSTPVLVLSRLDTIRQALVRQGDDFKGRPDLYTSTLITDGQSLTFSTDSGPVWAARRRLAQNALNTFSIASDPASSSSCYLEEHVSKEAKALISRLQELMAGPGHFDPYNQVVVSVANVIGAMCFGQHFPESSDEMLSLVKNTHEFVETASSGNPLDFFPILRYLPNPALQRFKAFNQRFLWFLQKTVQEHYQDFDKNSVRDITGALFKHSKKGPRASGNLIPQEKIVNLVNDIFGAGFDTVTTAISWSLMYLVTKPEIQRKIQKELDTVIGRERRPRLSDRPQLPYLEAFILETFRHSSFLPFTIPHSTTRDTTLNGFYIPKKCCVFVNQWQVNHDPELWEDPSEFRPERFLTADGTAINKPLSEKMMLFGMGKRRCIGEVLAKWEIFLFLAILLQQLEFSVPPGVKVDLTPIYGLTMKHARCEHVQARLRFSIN
Sequence of Acetylcholinesterase (Homo sapiens) (P22303 whole entry, looked up): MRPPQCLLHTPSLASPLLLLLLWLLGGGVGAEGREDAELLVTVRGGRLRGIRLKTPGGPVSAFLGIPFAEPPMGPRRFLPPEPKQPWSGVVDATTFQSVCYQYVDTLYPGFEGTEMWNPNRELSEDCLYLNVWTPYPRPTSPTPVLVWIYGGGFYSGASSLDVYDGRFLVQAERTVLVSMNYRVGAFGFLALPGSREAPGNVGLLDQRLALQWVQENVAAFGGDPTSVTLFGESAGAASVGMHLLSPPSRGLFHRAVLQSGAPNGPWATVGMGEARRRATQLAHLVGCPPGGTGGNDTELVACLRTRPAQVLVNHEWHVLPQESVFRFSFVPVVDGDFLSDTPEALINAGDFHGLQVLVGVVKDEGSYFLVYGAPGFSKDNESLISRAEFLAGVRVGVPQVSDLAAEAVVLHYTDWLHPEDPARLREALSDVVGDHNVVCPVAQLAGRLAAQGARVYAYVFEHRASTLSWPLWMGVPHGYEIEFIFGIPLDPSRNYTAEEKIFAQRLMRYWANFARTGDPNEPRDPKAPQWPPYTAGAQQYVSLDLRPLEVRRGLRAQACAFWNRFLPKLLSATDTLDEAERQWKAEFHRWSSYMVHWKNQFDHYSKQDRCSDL
Sequence of Voltage-gated inwardly rectifying potassium channel KCNH2 (Homo sapiens) (Q12809 whole entry, looked up): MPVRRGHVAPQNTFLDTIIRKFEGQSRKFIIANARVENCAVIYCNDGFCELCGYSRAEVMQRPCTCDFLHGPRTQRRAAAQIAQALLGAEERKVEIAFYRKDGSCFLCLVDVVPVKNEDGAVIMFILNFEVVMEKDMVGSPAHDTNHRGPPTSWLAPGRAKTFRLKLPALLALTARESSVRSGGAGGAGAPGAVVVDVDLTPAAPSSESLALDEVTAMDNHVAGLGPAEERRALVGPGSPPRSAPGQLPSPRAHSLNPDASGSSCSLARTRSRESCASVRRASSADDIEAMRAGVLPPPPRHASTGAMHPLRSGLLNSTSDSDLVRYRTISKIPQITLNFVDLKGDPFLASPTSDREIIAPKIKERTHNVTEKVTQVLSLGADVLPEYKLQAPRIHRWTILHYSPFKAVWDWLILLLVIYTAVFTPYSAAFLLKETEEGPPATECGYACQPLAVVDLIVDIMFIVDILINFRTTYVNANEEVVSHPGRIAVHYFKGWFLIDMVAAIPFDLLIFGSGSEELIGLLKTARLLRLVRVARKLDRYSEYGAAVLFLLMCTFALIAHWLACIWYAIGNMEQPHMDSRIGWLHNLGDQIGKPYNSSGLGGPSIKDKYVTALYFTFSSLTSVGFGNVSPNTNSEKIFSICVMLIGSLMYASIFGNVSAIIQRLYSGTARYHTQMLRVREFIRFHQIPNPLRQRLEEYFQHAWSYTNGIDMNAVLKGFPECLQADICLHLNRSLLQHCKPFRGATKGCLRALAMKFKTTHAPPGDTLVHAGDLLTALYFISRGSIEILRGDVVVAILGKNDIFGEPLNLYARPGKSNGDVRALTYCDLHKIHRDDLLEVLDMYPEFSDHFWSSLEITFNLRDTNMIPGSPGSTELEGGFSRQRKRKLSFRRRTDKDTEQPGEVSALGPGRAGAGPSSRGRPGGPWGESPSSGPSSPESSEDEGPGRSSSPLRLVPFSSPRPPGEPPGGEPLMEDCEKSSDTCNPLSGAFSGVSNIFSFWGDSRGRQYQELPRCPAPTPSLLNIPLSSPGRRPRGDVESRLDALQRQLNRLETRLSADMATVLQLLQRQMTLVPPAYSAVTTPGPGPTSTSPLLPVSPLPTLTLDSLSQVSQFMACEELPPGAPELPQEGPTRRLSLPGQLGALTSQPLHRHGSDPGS

As to `ClCCCCBr`, the Potency result in experiment [1], in experiment [2], in experiment [3], in experiment [4], in experiment [5] and in experiment [6] was “inactive” in each case. Besides, the Potency result in experiment [7], in experiment [8], in [9] and in [10] was “inactive” in each case.
In the case of `IC(I)=C(I)I`, the Potency entry in experiment [1], in experiment [2], in experiment [3], in experiment [4], in [5] and in experiment [9] was “inactive” each time. Also, the Potency result in experiment [10] is “inactive”. Moreover, the results for the Potency in experiment [6], in experiment [7] and in experiment [8] were 7.1 µM (active), 3.56 µM (active) and 10 µM (active), respectively.
With `COP(=S)(OC)Oc1ccc([N+](=O)[O-])cc1Cl`, the Potency result in [1], in experiment [2], in experiment [3], in experiment [4], in experiment [5] and in [9] was “inactive” throughout. Besides, the Potency in experiment [6] was 39.9 µM (active); in experiment [7], 20 µM (active); in experiment [8], 22.4 µM (active); in experiment [10], 6.33 µM (active).
`OC(c1ccc(Cl)cc1)(c1ccc(Cl)cc1)c1cccnc1`: the Potency entry in experiment [1], in experiment [2], in experiment [3] and in experiment [4] was “inactive” each time. For the same compound, the Potency is 11.2 µM (active) in experiment [5]; 0.0796 µM (active) in experiment [6]; 0.448 µM (active) in [7]; 35.6 µM (active) in [8]; 34.7 µM (active) in [9]; 2.24 µM (active) in experiment [10].
`COc1ccc(-c2ccccc2)cc1NNC(=O)OC(C)C`: the Potency entry in experiment [1], in experiment [2], in experiment [3], in experiment [4] and in experiment [9] was “inactive” in each case. For the same compound, the Potency in experiment [5] is 0.83 µM (active); in experiment [6], 0.262 µM (active); in experiment [7], 2.62 µM (active); in experiment [8], 5.88 µM (active); in experiment [10], 1.04 µM (active).
Turning to `CCc1ccc(C(=O)NN(C(=O)c2cc(C)cc(C)c2)C(C)(C)C)cc1`, the Potency result in experiment [1], in experiment [2], in experiment [3], in [4], in experiment [5] and in experiment [8] was “inactive” each time. Also, in experiment [9], the Potency result was “inactive”. For the same compound, the Potency in experiment [6] was 5.03 µM (active); in experiment [7], 11.2 µM (active); in experiment [10], 5.03 µM (active).
For `CNP(=O)(OC)Oc1ccc(C(C)(C)C)cc1Cl` (configuration not stated), the Potency was 71 µM (active) in [1]; 79.6 µM (active) in experiment [2]; 31.7 µM (active) in experiment [3]; 71 µM (active) in experiment [5]; 8.94 µM (active) in [6]; 35.6 µM (active) in experiment [7]. For the same compound, the Potency in experiment [8] is 35.6 µM (active). Besides, the Potency result in experiment [4], in [9] and in experiment [10] was “inactive” in each case.
Regarding `CC1CC(CC2CCC(N)C(C)C2)CCC1N` (configuration not stated), the Potency entry in [1], in [2], in experiment [3], in experiment [4], in experiment [6] and in experiment [7] was “inactive” throughout. Moreover, the Potency result in [9] was “inactive”. In addition, the Potency in [5] was 12.8 µM (active); in experiment [8], 32.2 µM (active); in experiment [10], 2.87 µM (active).
Consider `O=[N+]([O-])C(Br)(CO)CO`, for which the Potency in [1] is 79.6 µM (active); in experiment [2] it was 63.3 µM (active); in experiment [4], 71 µM (active); in [6], 6.33 µM (active); in experiment [7] it was 5.03 µM (active); in [8], 17.8 µM (active). The Potency entry in experiment [3], in experiment [5], in [9] and in [10] was “inactive” throughout.
In the case of `CC(C)=CCOc1c2occc2cc2ccc(=O)oc12`, the Potency result in [1], in experiment [2], in experiment [3], in experiment [4] and in experiment [9] was “inactive” each time. Besides, the Potency in [5] was 4.9 µM (active); in experiment [6] it was 4.36 µM (active); in [7], 0.617 µM (active); in experiment [8], 0.229 µM (active).
As for `CN1C(=O)C(O)N=C(c2ccccc2)c2cc(Cl)ccc21` (configuration not stated), the Potency entry in experiment [1], in [2] and in experiment [3] was “inactive” in each case.
Consider `CCOP(=S)(OCC)SCn1nnc2ccccc2c1=O`, for which the Potency in experiment [1] was 12.6 µM (active); in experiment [2], 35.6 µM (active); in experiment [3] it was 5.64 µM (active); in [4] it was 0.252 µM (active); in [5] it was 35.6 µM (active); in experiment [6], 0.356 µM (active). Moreover, the Potency in experiment [7] is 0.633 µM (active); in experiment [8] it was 35.6 µM (active); in [10] it was 1.59 µM (active). The Potency entry in [9] was “inactive”.
